Screening data (PubChem BioAssay)
A selection: hits, their analogues and other compounds. The true share with any hit is near 27%.
Cav32 inh: Cav3.2 calcium influx blockers – cell-based, Fluo-4 calcium fluorescence, FDSS, MLSMR library, primary screen; Voltage-dependent T-type calcium channel subunit alpha-1H (Homo sapiens), O95180; Cav3.2-expressing cells; active compounds read low; B-score at 10 µM; actives 4% (n = 100,000);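 active means single-dose well whose peak fluorescence ratio is a statistical outlier from its plate by either plate-standardised score or position-corrected B-score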
CYP2C9 inh: blockers of cytochrome P450 2C9 activity – biochemical, luminescence, ADME assay, primary screen; CYP2C9 Supersomes, luciferin-H conversion; actives 20% (n = 96,000); inhibition, % at 5 µM; P11712;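 active means blocking of liver enzyme CYP2C9 beyond about 50% at 5 µM, limit read from the data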
CYP2C19 inh: blockers of cytochrome P450 2C19 activity – biochemical, luminescence, ADME assay, primary screen; AID 778, 2007; CYP2C19 Supersomes, luciferin-H EGE luminescence, 30 min; inhibition, % at 5 µM; actives 21% (n = 96,000);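 active means CYP2C19 inhibition above a set limit at 5 µM in the primary screen, cut at about 50% in these data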;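 further: plate controls were negative control wells for no effect and 2.5 mM tranylcypromine positive control for full effect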
Target sequence (P33261 whole entry, looked up): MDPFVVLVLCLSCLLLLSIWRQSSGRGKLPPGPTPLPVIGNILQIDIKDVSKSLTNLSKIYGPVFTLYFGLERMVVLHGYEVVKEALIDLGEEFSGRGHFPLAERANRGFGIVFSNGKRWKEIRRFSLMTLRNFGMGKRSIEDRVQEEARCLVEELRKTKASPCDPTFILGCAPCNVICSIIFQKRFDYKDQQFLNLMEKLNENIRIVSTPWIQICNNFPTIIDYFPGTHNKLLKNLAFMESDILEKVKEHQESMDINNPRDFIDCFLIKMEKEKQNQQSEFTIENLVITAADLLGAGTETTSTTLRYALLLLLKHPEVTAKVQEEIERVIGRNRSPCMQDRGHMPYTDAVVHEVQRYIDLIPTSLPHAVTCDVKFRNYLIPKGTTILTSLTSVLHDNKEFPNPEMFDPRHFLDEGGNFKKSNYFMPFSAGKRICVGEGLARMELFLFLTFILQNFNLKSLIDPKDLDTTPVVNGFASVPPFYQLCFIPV
CYP2C9 activ: human CYP2C9 activators, primary screen, biochemical, luminescence; actives 1.4% (n = 96,000); activation factor at 5 µM; Cytochrome P450 2C9 (Homo sapiens), P11712; recombinant CYP2C9, luciferin-H conversion; active compounds read high; factor 1 = untreated enzyme, 0 = blocked;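 active means activation factor of 2 or more for CYP2C9 at a 5 µM dose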;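 further: 0 = sulfaphenazole-blocked wells and 1 = vehicle-only wells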
CYP2C19 act: human CYP2C19 activators, primary screen, biochemical, luminescence | Cytochrome P450 2C19 (Homo sapiens), P33261 | recombinant CYP2C19, luciferin-H EGE luminescence; active compounds read high; 0 = fully inhibited enzyme, 1 = untreated enzyme | activation factor at 5 µM | 96,000 tested, under 10 active | AID 1025, 2008;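 active means activation factor of at least 2 at 5 µM in the primary screen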;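 further: 0 = wells with 2.5 mM tranylcypromine and 1 = vehicle-only wells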
Numbers without * were called inactive; · = no result given.

SMILES	Cav32 inh	CYP2C9 inh	CYP2C19 inh	CYP2C9 activ	CYP2C19 act
O=C1CSC(c2cn(-c3ccccc3)nc2-c2cccs2)N1CC1CCCO1 (stereo not drawn)	-5*	80*	73*	0.2	0.3
COc1ccc(-c2nnn(CC(=O)OC3CCCCC3)n2)cc1OC	-0.15	-5	43	1.1	0.6
Cc1ccc(C(=O)Nc2ccon2)cc1S(=O)(=O)N1CCOCC1	0.19	2	-7	1	1.1
COc1ccc(S(=O)(=O)Nc2cccc(SC)c2)cc1OC	-0.17	·	·	·	·
CCn1c(=O)n(CC(=O)N2CC(C)CC(C)C2)c(=O)c2ccccc21 (stereo not drawn)	0.98	3	25	1	0.7
CSc1nc(N)nc(SCC(=O)C23CC4CC(CC(C4)C2)C3)c1C#N	-2.3	·	·	·	·
Cc1ccc(NC(=O)CCn2nc(C)cc2C)c(C)c1	0.53	-2	53*	1	0.5
CCC(C)(C)n1nnnc1C(c1cc2ccc(OC)cc2[nH]c1=O)N1CCN(C2CCCCC2)CC1 (stereo not drawn)	1.2	6	-3	0.9	1
Cn1c(=O)c2c(nc(Cl)n2Cc2ccc(Cl)c(Cl)c2)n(C)c1=O	·	0	10	1	0.9
Cc1ccc2c(c1)CC1(CN2C)C(=O)OC(C)(C)OC1=O	0.94	-21	9	1.2	0.9
COc1ccc(S(=O)(=O)NCCc2csc(-c3cccnc3)n2)cc1	1	60*	93*	0.4	0.1
COc1ccc(C2C(C#N)=C(N)Oc3n[nH]c(C)c32)cc1Cn1nnc2ccccc21 (stereo not drawn)	1.4	68*	46	0.3	0.5
O=C(Cc1ccccc1)NCC(=O)N1CCCCCC1	0.42	11	24	0.9	0.8
CSc1nnc(-c2sc3cc(C(F)(F)F)cnc3c2-c2ccccc2)n1C	2.1	71*	25	0.3	0.7
COc1ccc(C(c2nnnn2C2CCCC2)N2CCN(c3ccccc3)CC2)cc1 (stereo not drawn)	-5.2*	·	·	·	·
COc1ccc(-c2c3c(=O)n(C)c(=O)n(C)c3cn2Cc2cccnc2)cc1	1.4	5	28	0.9	0.7
O=C(Nc1ccccc1)C1=C[C@@H](c2ccc(Br)cc2)C[C@@H](OCCCCO)O1	-1.7	·	·	·	·
CCOC(=O)Nc1ccc2c(c1)N(C(=O)CCN1CCN(C)CC1)c1ccccc1S2	-0.021	-18	0	1.2	1
O=C1c2ccccc2C(=O)N1CCCCN(C(=O)c1ccco1)c1ccc(Cl)cc1	-8.5*	82*	57*	0.2	0.4
O=C(CN1CCOCC1)Nc1ccccc1C(=O)O	1.4	6	-8	0.9	1.1
CC1Cc2nc(SCC(=O)Nc3ccc4c(c3)OCO4)n(-c3ccc(F)cc3)c(=O)c2S1 (stereo not drawn)	0.62	·	·	·	·
CC(=O)Nc1ccc(NC(=O)C(C)OC(=O)CN(C)S(=O)(=O)c2ccc(Cl)cc2)cc1 (stereo not drawn)	1.6	60*	75*	0.4	0.2
COc1ccccc1N1CCN(C(=O)c2ccc3c(Cl)c4c(nc3c2)CCCC4)CC1	-0.72	·	·	·	·
O=C(NNC1=C(C(=O)C(F)(F)F)CCC1)c1ccc(Cl)cc1	-2.4	50*	2	0.5	1
COc1ccc(C(c2nnnn2CC2CCCO2)N2CCN(c3ccc(F)cc3)CC2)cc1 (stereo not drawn)	-0.051	78*	48	0.2	0.5
SMILES	Cav32 inh	CYP2C9 inh	CYP2C19 inh	CYP2C9 activ	CYP2C19 act
CC(C)(C)c1ccc(OCC(=O)OCCNC(=O)c2cccnc2)cc1	-0.16	40	41	0.6	0.6
NC(=O)c1ccccc1Nc1nc(NCCO)nc(N2CCCC2)n1	1	·	·	·	·
Cc1cccc(N2CCN(S(=O)(=O)c3c(C)[nH]c(=O)[nH]c3=O)CC2)c1C	1	7	50*	0.9	0.5
Cc1nc(Oc2ccccc2)c2oc3ccccc3c2n1	0.14	20	57*	0.8	0.4
Cc1ccc(C(C)C)c(OCC(=O)Nc2ccc(N3CCN(S(C)(=O)=O)CC3)cc2)c1	0.59	5	-8	0.9	1.1
CC(SCc1cn2cc(Cl)ccc2n1)C(=O)O (stereo not drawn)	0.35	-4	2	1	1
CCc1ccc2[nH]c(=O)c(CN(CCCN3CCOCC3)C(=O)Nc3ccc(F)cc3)cc2c1	0.15	44	55*	0.6	0.4
COC(=O)CSc1nc(-c2ccc(C)cc2)c2c(c1C#N)CCCC2	-1.5	55*	45	0.4	0.5
CCN(CC)S(=O)(=O)c1ccc(C(=O)NCc2n[nH]c(=S)n2Cc2ccccc2)cc1	-4.1*	14	-7	0.9	1.1
COc1ccc(-c2nnc(NC(=O)c3cc(Cl)ccc3Cl)o2)cc1	-5.2*	8	7	0.9	0.9
CCn1c(=O)n(CC)c2cc(S(=O)(=O)Nc3ccccc3C)c(C)cc21	0.71	76*	72*	0.2	0.3
CCOc1ccccc1NC(=O)CSc1nnc(Cn2c(=O)sc3ccccc32)n1C	-0.63	·	·	·	·
CCCSc1nc(C)c(-c2csc(C(C#N)=C3CCCC3)n2)cc1C#N	-0.59	28	13	0.7	0.9
COc1ccc(S(=O)(=O)Nc2ccc(S(=O)(=O)Nc3nc(C)cc(C)n3)cc2)cc1OC	-0.35	23	-2	0.8	1
COc1cc2cc(C)c(SCC(=O)N3CCOCC3)nc2cc1OC	1.1	37	16	0.6	0.8
COC(=O)CN(C(=S)Nc1ccc(F)cc1)C1CC(=O)N(c2ccc(OC)cc2)C1=O (stereo not drawn)	0.92	62*	93*	0.4	0.1
Cc1sc2c(c1C)c(=O)nc1n2Cc2ccccc2-1	·	-34	-3	1.3	1
Cn1c(=O)c2c(n(Cc3ccccc3)c1=O)NC(=O)C2CC(=O)NCc1cccc(Cl)c1 (stereo not drawn)	-0.12	36	8	0.6	0.9
O=C(O)c1cc(Cl)c2ccccc2c1O	-6.7*	79*	20	0.2	0.8
CC(C)(C)n1nnnc1CN1CCSCC1	-0.38	0	31	1	0.7
Cc1ccc(-c2cc(C(=O)Nc3nn[nH]n3)c3ccccc3n2)cc1	0.0027	12	-14	0.9	1.1
Fc1ccc(Sc2nc(-c3ccccc3)nnc2C(F)(F)F)cc1	·	38	14	0.6	0.9
CC(C)C(c1nnnn1C1CCCCC1)N1CCc2ccccc21 (stereo not drawn)	-1	-8	0	1.1	1
CSc1nc2ccc(S(=O)(=O)NC3CCCCC3)cc2s1	·	31	74*	0.7	0.3
CCc1[nH]nc2c1C(c1ccncc1)C(C#N)=C(N)O2 (stereo not drawn)	0.13	69*	59*	0.3	0.4
O=C(Nc1ccc2c(c1)OCO2)C(c1ccccc1)N1CCN(C(=O)c2ccco2)CC1 (stereo not drawn)	-0.16	98*	76*	0	0.2
COc1ccc(NC(=O)Cn2nnc(-c3ccccc3NC(=O)C3CC3)n2)cc1	-0.17	44	94*	0.6	0.1
CCC1CCCCN1C(=O)N[C@@H](Cc1ccccc1)C(=O)O (stereo partly drawn)	1	-10	-2	1.1	1
O=C(NC(NC1CCS(=O)(=O)C1)C(=O)c1cccs1)c1ccccc1 (stereo not drawn)	-0.37	69*	99*	0.3	0
